# Measurements from PubChem BioAssay (NCI).
# “And” between values parts separate entries of the source, which are not always exact repeats. Equal entries are not always repeated. Compounds without any hit were thinned out: in the full panel of roughly 83,000, 20% have a hit.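 Negative percent growth values reflect cell death: -40 means 40% of the cells present at the start died, and -100 means all died.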 The source made the active and inactive calls. Rule for the calls: active = growth percent below 10; inactive = the rest.
# Test system: MDA-MB-468 breast
# Test: NCI-60 one-dose screen, 48 h (100 = growth as untreated, 0 = no growth, -100 = all killed)
# Settings: 10 µM unless noted
row,Structure (SMILES),growth
1,CC1=CNNc2c3ncnc-3ncn21,95.1% (inactive)
2,COc1ccc(C2=NN(c3ccc(S(N)(=O)=O)cc3)C(c3cn(-c4ccccc4)nc3-c3ccc(Cl)cc3)C2)cc1 (stereo not given),106% (inactive)
3,O=C(Nc1ccccn1)[C@H](O)[C@@H](O)C(=O)N1CCOCC1,119% (inactive)
4,CCN1C(=O)N(CC)C2C1NN=c1s/c(=C\c3cccc(F)c3)c(=O)n12 (stereo not given),-21.8% (active)
5,O=C(/C=C/c1cn(-c2ccccc2)nc1-c1cccc(Nc2ccnc3cc(Cl)ccc23)c1)c1ccc2c(c1)OCO2,68.2% (inactive)
6,CC(CN(C)C)CN1c2ccccc2Sc2ccccc21 (stereo not given),40.2% (inactive) and 73.1% (inactive) and 64% (inactive)
7,COc1ccc(NC(=O)c2ccc(-c3ccccc3)cc2)c(C(N)=O)c1,109% (inactive)
8,COc1cc2ccccc2cc1C(=O)NC(=S)Nc1ccc(-c2nc3ccccc3[nH]2)cc1,90.2% (inactive)
9,COc1cc2c3c(c4c5ccccc5[nH]c4c2c(OC)c1OC)C(=O)N(CCN1CCCCC1)C3=O,63.7% (inactive)
10,CCOc1ccccc1/C=N\Nc1ccc(S(=O)(=O)c2ccc(N/N=C/c3ccccc3OCC)cc2)cc1,96.8% (inactive)
11,O=c1[nH]c2c3ccncc3cc(-c3cccc(Cl)c3)c2c2cnccc12,42.1% (inactive)
12,CCOC(=O)c1sc2ncc(-c3ccc(C)cc3)n2c1C,102% (inactive)
13,Cc1cccc(N2CCN(CC(O)COc3ccc(Cl)cc3)CC2)c1 (stereo not given),107% (inactive)
14,CCC(O)CC(CC)CO (stereo not given),113% (inactive)
15,COc1cc(-c2nc(-c3nc4ccccc4[nH]3)cc3c2[nH]c2ccccc23)cc(OC)c1OC,42.1% (inactive)
16,CCCCCCCCCN1C(=O)/C(=c2\sc3n(c2=O)C2C(NN=3)N(CC)C(=O)N2CC)c2ccccc21 (stereo not given),37.9% (inactive)
17,Cc1ccc(-c2nc(SCc3nc4cc(Cl)c(Cl)cc4[nH]3)[nH]c(=O)c2C#N)cc1,116% (inactive)
18,COC(=O)c1ccc(NC2=C/C(=N/S(=O)(=O)c3ccc(C(=O)O)cc3)c3ccccc3C2=O)cc1,-37.4% (active)
19,O=c1[nH]c(=O)c2cc(Cl)cc(Cl)c2[nH]1,112% (inactive)
20,O=C1Nc2ccccc2C1(c1c[nH]c2ccccc12)c1c[nH]c2ccccc12,-23.3% (active)

row,Structure (SMILES),growth
1,CC(C)C1(C(C)C)NC(=O)NC1=O,101% (inactive)
2,CCN(CC)CCCC(C)N=C(C1=C(C(=NC(C)CCCN(CC)CC)c2cccc(OC)c2)C(=O)NC1=O)c1cccc(OC)c1 (stereo not given),-50.4% (active)
3,CN(C)C1CCN(C(=O)c2ccc(NC(=O)Nc3ccc(-c4nc(N5CCOCC5)c5cccn5n4)cc3)cc2)CC1,-60.1% (active)
4,C#C[C@]1(O)CC[C@H]2[C@@H]3CC=C4c5sc(Nc6ccc(Cl)cn6)nc5CC[C@]4(C)[C@H]3CC[C@@]21C,68.4% (inactive)
5,Cc1ccc(S(=O)(=O)Oc2ccc(Br)cc2Br)cc1,23.7% (inactive)
6,COc1ccc(-c2nn(-c3cccc(NC(=O)Nc4ccccc4)c3)cc2-c2ccncc2)cc1Cl,29.4% (inactive)
7,Nc1ccccc1C(=O)Nc1ccc(Cl)cc1Cl,94.5% (inactive)
8,CCOC(=O)Cn1c(=O)c2sc3ncccc3c2n2nnc(-c3ccccc3)c12,119% (inactive)
9,COc1ccc2cc(-c3ccnc4c(N=Nc5ccc(Cl)cc5)c(N)nn34)ccc2c1,98.8% (inactive)
10,COc1ccc(NC(=O)n2nc(/C=C\c3ccc(O)c(OC)c3)cc2/C=C\c2ccc(O)c(OC)c2)cc1,34.7% (inactive)
11,C=CC(C)C(C)(C)O (stereo not given),106% (inactive)
12,COc1ccccc1CNCCCN1C(=O)c2ccc3c4c(ccc(c24)C1=O)C(=O)N(CCCNCc1ccccc1OC)C3=O,-96.6% (active)
13,O=C(O)CN1C(=O)c2cccc3cccc(c23)C1=O,95.7% (inactive)
14,CCOC(=O)c1ccc(Nc2ccnc(SCC(=O)c3ccc(C#N)cc3)n2)cc1,48.1% (inactive)
15,COc1cc(/C=N/NC(=O)c2cnn3c2NC(c2ccccc2)C3)ccc1OC1CCCC1 (stereo not given),23.3% (inactive)
16,O=C(Nc1ccc(-c2ccc3c(c2)NC(=O)/C3=C\c2ccc[nH]2)cc1)NC1CC1,-4.36% (active)
17,COc1cc(-c2nn(-c3cccc(NC(=O)CCNc4ccc(N5CCOCC5)cc4)c3)cc2-c2ccncc2)ccc1Cl,30.7% (inactive)
18,CCOCCOCCOCCOCCOCCOCCOCCOCCOCCO (tested in a mixture with another compound),-13.5% (active)
19,Brc1ccc(SCN(CSc2ccc(Br)cc2)Cc2ccccc2)cc1,98.3% (inactive)
20,CCN1CCCC(Nc2cc(C)nc(/N=C(/N)Nc3ccc(Cl)c(Cl)c3)n2)C1 (stereo not given),-83.3% (active)
